Here are results for 46 compounds from PubChem BioAssay AID1345083 (National Center for Advancing Translational Sciences (NCATS), 2018).

Hit rate of the full screen: of about 94,000 compounds, about 6,200 (6.6%) were called active. Not shown: some 31% with an inconclusive outcome. The entries come from a sample that favours actives as a whole. Unmarked numbers belong to inactive results. The call rests on the fitted dose curve; in most records, active means well fitted inhibition curve with a large enough effect; inconclusive means small, poorly fitted or top-dose-only effect; inactive means flat fitted curve, though single readings scatter.
On the % scale 0 is the no-effect control and ±100 the full control effect; potency means the concentration at half of the fitted maximal effect.

The assay is described as follows: Cytotoxic Profiling in HEK 293 Cell Line of Diverse Libraries Using Quantitative High-Throughput Screening. Further: nearly all actives have a fitted effect of over 60% in size. The settings on record: HEK 293 viability, ATP luminescence (CellTiter-Glo), 48-72 h; series mostly up to 115 µM; activity change, negative = cytotoxicity: at the top concentration. The method in brief:
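250 HEK 293 cells/well; compound by pintool; incubated 48 or 72 hr at 37 degree Celsius; CellTiter-Glo added, 10 min RT, luminescence imaged.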
(ATP-based viability assays read luminescence as a measure of living cells.)
On to `COc1ccc(CNC(=O)[C@H]2O[C@H](CCN3CCN(C)CC3)CC[C@@H]2O)cc1`, for which the “activity change, negative = cytotoxicity” value is -12% [at 172 µM].
On to `CN1CCCN(C[C@@H]2CN(C(=O)c3ccnn3C)C[C@@H]2CO)CC1`, for which the “activity change, negative = cytotoxicity” value was 3.91%.
As to `C=CCNC(=O)N[C@H]1CO[C@H]2[C@@H]1OC[C@H]2OC(=O)Nc1cccc(C(C)=O)c1`, the “activity change, negative = cytotoxicity” value is -23.8% [at 172 µM].
Turning to `O=C(c1ccccc1F)N1CCC(c2nn(-c3ccc(F)cc3)c(=O)[nH]2)CC1`, the “activity change, negative = cytotoxicity” value is -24.9%.
The same measure, in the same setting: the figure for `COc1ccc(CNC(=O)Cn2cccc2-c2nc(-c3ccc(F)cc3)no2)cc1` is -3.89%.
In the case of `OCc1cccc(-c2cc(C3=CCOCC3)c3cncn3c2)c1`, the “activity change, negative = cytotoxicity” value was -21.3% [at 172 µM].
As for `CCc1ccc(CNC(=O)C2c3ccccc3CC(=O)N2C(C)C)cc1` (stereo unspecified), the “activity change, negative = cytotoxicity” value is -27.9%.
As for `COc1ccc(CN2CCc3ncc(C(=O)Nc4ccccc4C)n3CC2)cn1`, the “outcome” value was “inactive [at 172 µM]”.
Turning to `O=C(C1CCCCC1)N1CC2(Cc3ccccc3NC2=O)C1`, the “activity change, negative = cytotoxicity” value is -17.9%.
Same read-out and setting: under `O=C(Cc1cc(F)c(F)c(F)c1)N1CCC(Cc2cccc(CO)c2)C1` (stereo unspecified) stands -29.4%.
Regarding `O=C(Nc1ccccc1Br)N1CCC2(CC1)SCC(=O)N2Cc1ccco1`, the result was inactive.
Turning to `CCCCCC(=O)N1CC[C@H]2COC(=O)N2c2cc(F)ccc2C1`, the “activity change, negative = cytotoxicity” value was -1.72% [at 172 µM].
Same read-out and setting: the figure for `CNC(=O)c1cc(C)nc2onc(C3CCCN3C(=O)C3CCCC3)c12` (stereo unspecified) is -7.89%.
For `O=C(c1ccccn1)N1CCCC(c2nc(CCOCC3CCOCC3)no2)C1` (stereo unspecified), the “activity change, negative = cytotoxicity” value was -18.8%.
The same measure, in the same setting: under `CN1C(=O)CC[C@]2(C(=O)NCc3ccc4c(c3)OCO4)CCCC[C@@H]12` stands 4.76%.
Consider `O=C(Nc1cccn2nc(C3CCC3)nc12)c1cccc(F)c1`, for which the Potency was 39.8 µM (active).
The same measure, in the same setting: under `COc1ccc(-c2cc(N3CCCC(NC(=O)c4ccsc4)C3)n[nH]2)cc1` (stereo unspecified) stands 35.5 µM (active).
`Cc1nc(N2CCC(NCCNc3ccncc3C)CC2)c2ccsc2n1`: the Potency was 35.5 µM (active).
On the same count and under the same terms, the figure for `CN1C[C@@H](NC(=O)c2ccc(C#N)cc2)C[C@H]1c1nc(-c2ccc(OC(F)(F)F)cc2)no1` is 22.4 µM (active).
Consider `CC1=C[C@@H](CNC2CCN(C)CC2)[C@H](C(C)C)C[C@H]1Cc1nc2ccccc2[nH]1`, for which the Potency was 28.2 µM (active).
Regarding `CN1CC2(CCN(C(=O)c3ccncc3)CC2)CC1C(=O)N1CCOCC1` (stereo unspecified), the “activity change, negative = cytotoxicity” value was -3.04%.
As to `CN1C(=O)CS(=O)(=O)C12CCN(C(=O)C1(c3ccccc3)CC1)CC2`, the “activity change, negative = cytotoxicity” value was -2.32%.
On the same count and under the same terms, the figure for `O=c1c2ccccc2cnn1CCNC1CCC2(CCNCC2)CC1` is -8.73%; for `CNC(=O)[C@@H]1CN(C(=O)Cn2c(=O)oc3ccccc32)C[C@H]1c1n[nH]c(C)n1` it is 3.76%; for `O=C1NCCC[C@@H]1NC(=O)[C@H]1CN(C(=O)CS(=O)(=O)c2ccccc2)CCN1C(=O)C1CCCCC1` it is -0.313%.
`O=C(c1ccc(F)cc1)N1CCC2(CC1)CC(OCC1CC1)CCO2` (stereo unspecified): the “activity change, negative = cytotoxicity” value was -5.72%.
On the same count and under the same terms, the figure for `COCCn1c(=O)n([C@H]2CCCN(C(=O)c3ccccc3F)C2)c2ncccc21` is -4.8%; for `O=C(Cc1cccc(F)c1)N1CCCC(Cc2nncn2-c2ccccc2)C1` (stereo unspecified) it is -7.97%.
With `COc1ccc(CNC(=O)C[C@@H]2CCNC[C@@H]2Cc2cc(-c3ccc(C(C)(C)C)cc3)on2)cc1OC`, the Potency was 25.1 µM (active).
Take `Cc1ccc(C2Cn3cnc(C(=O)N4CCC(C(=O)NCCC(C)C)CC4)c3CO2)cc1` (stereo unspecified): the compound was called inactive.
Same read-out and setting: the entry for `CC[C@H]1CN(C(=O)c2cccnc2)CC[C@H]1CC(=O)NCc1cccnc1` is “inactive”.
Consider `CCOc1nccnc1NC1CCN(C(=O)c2cccnc2)CC1`, for which the “activity change, negative = cytotoxicity” value is 6.7%.
On the same count and under the same terms, under `CC1(C)[C@H](Cc2cc(CCO)on2)C[C@@H]1NCC1CC1` stands -3.06% [at 230 µM].
As for `O=C1[C@@H]2C[C@@H](CN2Cc2ccc3ccccc3n2)Oc2ccccc2N1Cc1ccccc1`, the Potency is 44.7 µM (active).
For `COCCN1CCC2(CCC1=O)CCN(C(=O)c1sc(C)nc1C)CC2`, the call was inactive.
The same measure, in the same setting: the entry for `O=C(NC1CCCCC1)C1CN(S(=O)(=O)c2cccc(Cl)c2)CC12CCOCC2` (stereo unspecified) is “inactive”; for `c1cncc(CN2CC(Oc3ccc4c(c3)OCO4)C2)c1` it is “inactive [at 172 µM]”.
On to `CCOc1ccc(-c2cc3c(=O)n(CCNC(=O)c4ccc(OC)cc4C)ccn3n2)cc1`, for which the “activity change, negative = cytotoxicity” value was -42.3%.
On to `CC(=O)c1ccc(NC(=O)O[C@@H]2CO[C@H]3[C@@H]2OC[C@@H]3Nc2nccc(-c3ccco3)n2)cc1`, for which the Potency is 22.4 µM (active).
As to `Cc1ccc(-c2cccc(CN3CCCC(NC(=O)c4ccc(Cl)cc4)C3)c2)cc1Cl` (stereo unspecified), the “activity change, negative = cytotoxicity” value is 1.69%.
On to `Cc1ccccc1CNC(=O)C1CCCN(Cc2cccnc2)CCC(=O)NCC1` (stereo unspecified), for which the “activity change, negative = cytotoxicity” value is -7%.
Take `COc1cc(=O)n2c(c1C(=O)Nc1cc(C)ccc1C)CCCC2`: the “activity change, negative = cytotoxicity” value was 5.72%.
The same measure, in the same setting: under `Brc1cccc(-c2noc(-c3nc(-c4ccncc4)no3)n2)c1` stands 4.91%.
For `O=C(Cc1cccn1-c1ccccc1)N1CCOCC1`, the call was inactive.
As for `CN(C)CCNC(=O)c1nc2nc(-c3ccccc3)c(-c3cccc(F)c3)cc2n1C`, the Potency was 50.1 µM (active).
For the compound `CN1c2cc(C(=O)Nc3ccc(Cl)cc3)ccc2C(=O)N2CCCCCC21` (stereo unspecified), the Potency is 35.5 µM (active).
